From article PMC7862700, “An all-to-all approach to the identification of sequence-specific readers for epigenetic DNA modifications on cytosine”

Experiments:
Assay in all cases: DAPPL (digital affinity profiling via proximity ligation, sequencing); 10 mM Tris-HCl pH 7.5, 50 mM NaCl, 1 mM DTT, 4% glycerol, room temperature, 30 min; GST-TFs on glutathione beads, 16-mer random dsDNA library, 0.1% formaldehyde crosslink after washing; high values mean tight binding
Settings in all cases: protein: recombinant; tags: N-terminal GST; dsDNA, one strand shown
FLI1 = biological target: T1, FLI1 (Homo sapiens, UniProt Q01543 1-452)
T1 sequence: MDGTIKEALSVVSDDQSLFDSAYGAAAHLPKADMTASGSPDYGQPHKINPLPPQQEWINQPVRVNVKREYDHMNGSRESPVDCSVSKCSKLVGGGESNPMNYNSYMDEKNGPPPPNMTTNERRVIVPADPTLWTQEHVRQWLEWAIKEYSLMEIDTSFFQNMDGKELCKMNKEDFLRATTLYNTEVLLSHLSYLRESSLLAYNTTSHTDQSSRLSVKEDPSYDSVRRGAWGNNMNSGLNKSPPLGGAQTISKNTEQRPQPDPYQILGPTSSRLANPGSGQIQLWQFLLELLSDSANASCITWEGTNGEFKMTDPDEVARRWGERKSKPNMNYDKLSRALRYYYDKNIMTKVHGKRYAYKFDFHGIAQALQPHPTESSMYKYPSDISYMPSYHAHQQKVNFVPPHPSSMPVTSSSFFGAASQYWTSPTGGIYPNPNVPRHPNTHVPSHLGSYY
Summary of the method: (§1)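 The binding signal reported is, for every hexamer, its read frequency for a factor over its read frequency for the tag-only sample. Reads came from pools of yeast-expressed, GST-fused human transcription factors on glutathione beads, barcoded with DNA and mixed with that sample, which were incubated with 200 nmole of a random double-stranded 16-mer DNA library in Tris/NaCl/DTT/glycerol buffer at room temperature for 30 min. After washing, the pools were crosslinked with 0.1% formaldehyde, proximity-ligated with BsaI/T4 ligase for 1 h at 37 °C, PCR-amplified and sequenced on an Illumina NextSeq500.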

ELK1 = biological target: T2, ELK1 (Homo sapiens, UniProt P19419 1-428)
T2 sequence: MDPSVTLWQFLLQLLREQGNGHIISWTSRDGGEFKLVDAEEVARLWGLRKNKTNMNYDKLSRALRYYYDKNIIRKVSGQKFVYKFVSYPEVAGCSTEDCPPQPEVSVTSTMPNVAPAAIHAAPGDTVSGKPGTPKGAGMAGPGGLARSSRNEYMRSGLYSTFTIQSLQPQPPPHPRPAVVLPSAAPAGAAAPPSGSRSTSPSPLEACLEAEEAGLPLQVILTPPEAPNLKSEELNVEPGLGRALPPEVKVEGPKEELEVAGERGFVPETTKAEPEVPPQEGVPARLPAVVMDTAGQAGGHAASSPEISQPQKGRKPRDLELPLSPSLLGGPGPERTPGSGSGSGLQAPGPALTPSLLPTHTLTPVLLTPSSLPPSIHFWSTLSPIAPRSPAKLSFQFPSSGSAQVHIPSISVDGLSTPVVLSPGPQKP
Summary of the method: as §1

GABPA = biological target: T3, GABPA (Homo sapiens, UniProt Q06546 1-454)
T3 sequence: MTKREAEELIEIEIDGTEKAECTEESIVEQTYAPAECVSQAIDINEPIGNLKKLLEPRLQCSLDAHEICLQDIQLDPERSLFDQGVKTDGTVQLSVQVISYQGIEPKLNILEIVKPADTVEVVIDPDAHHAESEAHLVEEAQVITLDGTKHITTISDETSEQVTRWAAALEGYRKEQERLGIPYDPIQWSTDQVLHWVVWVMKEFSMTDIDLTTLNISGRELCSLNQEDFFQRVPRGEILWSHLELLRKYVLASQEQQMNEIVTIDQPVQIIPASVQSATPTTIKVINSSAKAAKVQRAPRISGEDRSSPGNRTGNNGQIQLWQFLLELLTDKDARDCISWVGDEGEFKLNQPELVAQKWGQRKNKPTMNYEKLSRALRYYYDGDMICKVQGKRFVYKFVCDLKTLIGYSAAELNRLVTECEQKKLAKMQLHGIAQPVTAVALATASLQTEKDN
Summary of the method: as §1

ERG = biological target: T4, ERG (Homo sapiens, UniProt P11308 1-479)
T4 sequence: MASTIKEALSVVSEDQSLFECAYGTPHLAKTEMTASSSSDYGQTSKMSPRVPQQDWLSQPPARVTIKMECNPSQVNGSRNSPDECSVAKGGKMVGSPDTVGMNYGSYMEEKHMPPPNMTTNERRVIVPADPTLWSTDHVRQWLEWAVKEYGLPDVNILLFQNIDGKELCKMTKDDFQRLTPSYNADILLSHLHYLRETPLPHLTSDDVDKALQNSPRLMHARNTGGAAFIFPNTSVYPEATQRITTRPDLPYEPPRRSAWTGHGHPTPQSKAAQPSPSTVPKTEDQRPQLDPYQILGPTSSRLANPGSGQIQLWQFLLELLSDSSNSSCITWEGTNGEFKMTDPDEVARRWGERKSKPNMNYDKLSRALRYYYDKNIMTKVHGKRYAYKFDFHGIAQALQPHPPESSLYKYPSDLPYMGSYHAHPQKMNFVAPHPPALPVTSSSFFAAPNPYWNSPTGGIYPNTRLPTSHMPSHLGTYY
Summary of the method: as §1

ELF1 = ELF1 (Homo sapiens, UniProt P32519 1-619)
Summary of the method: as §1

EHF = biological target: T5, EHF (Homo sapiens, UniProt Q9NZC4 1-300)
T5 sequence: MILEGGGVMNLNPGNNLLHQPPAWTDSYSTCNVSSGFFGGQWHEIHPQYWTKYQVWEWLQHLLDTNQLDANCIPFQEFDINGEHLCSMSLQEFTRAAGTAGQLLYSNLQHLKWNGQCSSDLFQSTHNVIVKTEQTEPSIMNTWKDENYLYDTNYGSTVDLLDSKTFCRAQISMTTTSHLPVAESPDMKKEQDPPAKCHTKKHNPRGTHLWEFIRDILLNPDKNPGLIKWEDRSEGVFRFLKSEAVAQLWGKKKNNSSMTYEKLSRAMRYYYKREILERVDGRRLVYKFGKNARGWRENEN
Summary of the method: as §1

SPI1 = SPI1 (Homo sapiens, UniProt P17947 1-270)
Summary of the method: as §1

SPIB = SPIB (Homo sapiens, UniProt Q01892 1-262)
Summary of the method: as §1

ELK3 = biological target: T6, ELK3 (Homo sapiens, UniProt P41970 1-407)
T6 sequence: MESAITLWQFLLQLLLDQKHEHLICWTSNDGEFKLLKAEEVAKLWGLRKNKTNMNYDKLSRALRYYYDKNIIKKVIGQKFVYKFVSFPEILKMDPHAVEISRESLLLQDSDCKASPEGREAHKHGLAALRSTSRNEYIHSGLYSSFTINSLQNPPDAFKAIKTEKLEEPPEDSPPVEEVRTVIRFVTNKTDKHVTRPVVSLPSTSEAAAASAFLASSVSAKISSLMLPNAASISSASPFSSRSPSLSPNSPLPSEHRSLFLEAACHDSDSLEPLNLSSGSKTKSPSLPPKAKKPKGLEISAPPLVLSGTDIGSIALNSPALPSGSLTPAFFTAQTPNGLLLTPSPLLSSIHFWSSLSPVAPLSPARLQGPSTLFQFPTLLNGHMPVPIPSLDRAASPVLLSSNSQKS
Summary of the method: as §1

SPIB, sequence (Q01892 whole entry): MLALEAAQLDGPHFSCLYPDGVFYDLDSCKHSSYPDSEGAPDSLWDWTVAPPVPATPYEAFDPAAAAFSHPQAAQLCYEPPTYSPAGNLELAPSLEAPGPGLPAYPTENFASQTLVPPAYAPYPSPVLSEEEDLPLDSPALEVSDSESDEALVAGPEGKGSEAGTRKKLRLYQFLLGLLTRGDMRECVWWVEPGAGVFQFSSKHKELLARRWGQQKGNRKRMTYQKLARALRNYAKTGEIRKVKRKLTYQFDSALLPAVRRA
ELF1, sequence (P32519 whole entry): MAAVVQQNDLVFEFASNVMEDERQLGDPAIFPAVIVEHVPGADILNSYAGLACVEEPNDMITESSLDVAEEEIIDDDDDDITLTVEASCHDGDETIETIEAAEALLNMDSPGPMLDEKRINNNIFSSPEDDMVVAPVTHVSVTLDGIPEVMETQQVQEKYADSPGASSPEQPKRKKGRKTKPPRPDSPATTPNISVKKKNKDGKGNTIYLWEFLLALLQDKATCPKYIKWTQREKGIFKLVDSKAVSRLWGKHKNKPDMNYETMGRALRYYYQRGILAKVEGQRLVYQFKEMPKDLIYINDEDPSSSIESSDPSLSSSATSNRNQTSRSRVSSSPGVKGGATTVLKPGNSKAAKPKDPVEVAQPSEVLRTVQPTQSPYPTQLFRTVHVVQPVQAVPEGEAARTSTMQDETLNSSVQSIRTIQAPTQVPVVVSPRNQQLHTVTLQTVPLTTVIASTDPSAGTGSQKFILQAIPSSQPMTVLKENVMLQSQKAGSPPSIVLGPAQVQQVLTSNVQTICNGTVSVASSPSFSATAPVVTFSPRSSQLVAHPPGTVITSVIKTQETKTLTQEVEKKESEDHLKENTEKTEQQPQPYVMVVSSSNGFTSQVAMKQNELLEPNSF

## CCCTAA
FLI1
  binding signal: 1.16 fold enrichment (6-mer frequency, TF over GST control)
ELK1
  binding signal: 1.19 fold enrichment (6-mer frequency, TF over GST control)
GABPA
  binding signal: 1.15 fold enrichment (6-mer frequency, TF over GST control)
ERG
  binding signal: 1.17 fold enrichment (6-mer frequency, TF over GST control)
ELF1
  binding signal: 1.25 fold enrichment (6-mer frequency, TF over GST control)
EHF
  binding signal: 1.24 fold enrichment (6-mer frequency, TF over GST control)
SPI1
  binding signal: 1.2 fold enrichment (6-mer frequency, TF over GST control)
SPIB
  binding signal: 1.29 fold enrichment (6-mer frequency, TF over GST control)
ELK3
  binding signal: 1.28 fold enrichment (6-mer frequency, TF over GST control)
